Bioassay records from PubChem BioAssay.
TDP-43 yeast inh – inhibitors of TDP-43 toxicity in yeast | AID 652104 | Potency, µM (highest dose often 46.1 µM), for the others: at the top dose growth rescue (activation), hits mostly activators | 410,000 tested, 1.8% active | TDP-43 expressing yeast growth rescue, BacTiter-Glo, 24 h; further: % of control where 0% means no effect; nearly all actives have a fitted effect of over 50% in size
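In this qHTS, compounds that restore growth of yeast expressing TDP-43 appear as activators. Cells (OD600=0.02, galactose medium, raffinose-pregrown) are incubated with compound 24 hr at 30 deg C and growth is quantified by BacTiter-Glo.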
FUS yeast rescue – suppressors of FUS proteinopathy in yeast | S. cerevisiae FUS-expressing, growth rescue, OD600, 24 h | Potency, µM (highest dose often 76.6 µM), actives largely listed as activators | 390,000 tested, 0.24% active | AID 1347120;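 further: plate controls were DMSO vehicle for no effect and reference control for full effect; nearly all actives have a fitted effect of over 55% in size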
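S. cerevisiae expressing FUS from galactose induction served as the toxicity model. Growth after 24hr at 30C, read as absorbance at 600 nm, indicates suppression of toxicity; compounds dosed at several concentrations.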
Abeta yeast res – A-beta toxicity reversal in yeast; yeast expressing A-beta42, growth rescue, OD600, 48 h; response scale: 0% DMSO, 100% iron-clioquinol control; Potency, µM (titrated, usually from 46.1 µM), most hits filed as activators; 410,000 tested, 0.063% active; further: nearly all actives have a fitted effect of over 55% in size
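Yeast A-beta toxicity model in growth medium with pinned compounds, 48 h at 30 C; growth read as absorbance at 600 nm. Normalized to FeCl3/clioquinol equimolar mix (positive) and DMSO (negative).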
aSyn yeast inh – alpha-synuclein toxicity inhibition in yeast; Potency, µM (doses to about 46.1 µM), for inactives: at the top dose growth rescue (activation), most hits filed as activators; Yeast expressing alpha-synuclein, growth rescue, BacTiter-Glo, 24 h; AID 652106; 370,000 tested, 0.14% active; further: % of control where 0% means no effect; nearly all actives have a fitted effect of over 65% in size
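Screening used galactose-induced yeast with toxic alpha-synuclein levels, exposed to compound for 24 hr at 30 deg C. Cell growth, read with BacTiter-Glo luminescence, gave the measured signal.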
* = called active by the depositor; i = inactive; ? = inconclusive; / = not tested or not shown; ! = repeats disagree; [ ] = remark or other dose. An excerpt weighted towards active compounds, which were near 2.1% of everything screened. The call rests on the fitted dose curve; in most records, active means well fitted curve in the direction sought with a large enough effect; inconclusive means small, poorly fitted or top-dose-only effect, or another doubt; inactive means no such curve, though single readings can be large; an effect the other way counts as inactive or inconclusive. Potency means the concentration at half of the fitted maximal effect.

SMILES	TDP-43 yeast inh	FUS yeast rescue	Abeta yeast res	aSyn yeast inh
COC(=O)c1ccc2c(c1O)C(=O)c1ccccc1C2=O	7.9µM*	i	i	2%
COc1ccc(-c2cc(NC=O)c3ncc(-c4cccc(C(F)(F)F)c4)n3c2)c(OC)c1	16µM*	?	i	-6%
CCC(=O)N1CCc2cc(Br)cc(S(=O)(=O)CCC(=O)NCc3cccc(OC)c3)c21	14%	i	i	/
O=C(CSCc1ccc(Cl)cc1)N1CCOCC1	6%	i	i	1%
CN(C)c1ccc(/C=C2\SC(N3CCCCC3)=NC2=O)cc1	22µM*	i	i	0%
COc1cccc(-n2c(=O)c3sc4ccccc4c3n(CC(=O)Nc3ccc(F)cc3F)c2=O)c1	4%	i	i	/
COc1cc2cc(CNc3ccccc3)c(=O)n(CC(=O)Nc3cc(C)cc(C)c3)c2cc1OC	-3%	25µM*	i	9%
Cc1cccc(N2CCN(S(=O)(=O)c3cc(C(=O)Nc4ccccc4Cl)ccc3F)CC2)c1C	6%	i	i	/
CN(C)c1cc(-c2ccc(Br)cc2)oc(=O)c1Cl	7.9µM*	i	i	2%
O=C(Cc1ccccc1)N1CCN=C1SCc1cccc([N+](=O)[O-])c1	21%	i	i	11%
c1ccc(-c2cnc(CSc3ncnc4sccc34)o2)cc1	22µM*	i	i	3%
Cc1cccc(-c2cnn(-c3ccccc3)c2N)c1	?	i	i	1%
N#Cc1ccc(OCc2cccc(S(=O)(=O)N3CCOCC3)c2)cc1	?	i	i	21%
O=C(NCCCN1CCCCCC1)c1ccc2c(c1)sc1nc(-c3ccccc3)cn12	-6%	i	i	/
Nc1[nH]c2cc(C(F)(F)F)ccc2c1C(=O)NCc1ccc(F)cc1	/	i	/	/
COc1ccc(-c2nc3ccccc3o2)cc1NC(=O)c1ccc(-c2cccc(Cl)c2C)o1	1%	i	i	/
O=C(OCC(=O)c1c[nH]c2ccccc12)c1cncc(Br)c1	11µM*	i	i	-5%[1.84 µM]
C/C(=N\NC(=O)COc1ccccc1-c1ccccc1)c1ccccn1	?	i	i	18µM*
CCOc1ncccc1C(=O)Nc1ccc(F)cc1	-1%	i	i	-24%
Cc1cccc2sc(N(Cc3cccnc3)C(=O)Cc3ccccc3)nc12	13µM*	i	i	/
CCCOc1ccc(CNC(=O)c2ccc3c(c2)N(Cc2ccccc2)CCS3)cc1	-9%	i	i	/
Cc1ccccc1-c1cc2c(c3c1ccn3C)C1CCC2O1 (stereo not given)	11µM*	i	?	-2%
c1ccc(-c2n[nH]c3c2CCC3)cc1	?	i	?	7%
COc1cccc(Cc2nc3ccccc3nc2SCC(=O)N2CCN(c3ccccc3)CC2)c1	19%	i	i	/
CC1CCN(c2nn3c(=O)c(C(=O)NCCc4ccccc4)cnc3s2)CC1	13µM*	i	i	/
SMILES	TDP-43 yeast inh	FUS yeast rescue	Abeta yeast res	aSyn yeast inh
Cn1c(=O)c2sccc2n2c(CCC(=O)N3CCN(c4cccc(Cl)c4)CC3)nnc12	8%	i	i	/
COc1cc(OC)c(C2CC(=O)N3CN(c4ccccc4)CSC3=C2C#N)cc1OC (stereo not given)	10%	?	i	7%
CC1(C)CC2CC(C)(CN2C(=O)COC(=O)c2cc(Cl)cc(Cl)c2N)C1 (stereo not given)	-10%	i	i	7%
CC(C)(C)c1ccc(OCCn2c(CCNC(=O)C3CCCCC3)nc3ccccc32)cc1	/	/	/	-40%
COc1ccccc1NC(=O)CSc1oc(-c2ccccc2)nc1S(=O)(=O)c1ccc(C)cc1	11%	i	i	/
CC(=O)N1CC2(CC(c3ccccc3C(F)(F)F)=NO2)CN1c1ccc(Cl)cc1 (stereo not given)	21%	?	i	13µM*
O=C(c1ccc2c(c1)OCCO2)C1CCN(C(=O)c2ccc(F)c(F)c2)CC1	11µM*	i	i	2%
COc1cccc(C(O)c2nc(-c3ccccc3OC)cs2)c1 (stereo not given)	22µM*	i	i	?
COc1cccc(C(=O)Nc2c(C(=O)NC(C)(C)C)oc3ccccc23)c1	18µM*	i	i	/
O=S(=O)(Nc1ccccc1)c1ccc(-c2cnc(C3CC3)o2)cc1	35µM*	i	i	-15%
Cc1nc2ccccc2c2nc3ccccc3n12	13µM*	i	i	?
CCc1ccccc1-n1c(C)nc2cc(C(=O)NCCc3ccc(Cl)cc3)ccc21	32µM*	?	i	/
C(=C\c1ccnc2ccccc12)/c1ccccc1	/	/	/	4%
c1ccc(CCn2nnc(-c3ccc(N4CCOCC4)cc3)n2)cc1	/	i	/	/
CCOc1ccccc1CNC(=O)CCc1c(C)nn(-c2ccc(N3CCCC3)nn2)c1C	11%	i	i	/
Cc1cccc(OCCC(=O)NO)c1	/	/	/	17%
Nc1cc2c(cc1[N+](=O)[O-])-c1ccccc1C2=NO	3.5µM*	/	i	9%
Cc1cc(Nc2cc(Cl)ccc2C)n2nc(Cc3ccccc3)nc2n1	35µM*	i	i	/
O=C(NCc1ccc(C(F)(F)F)cc1)O[C@H]1CC[C@@]23CCCN2C(=O)CCC[C@H]3C1	/	i	/	/
C#CCn1c(S(=O)(=O)Cc2ccc(OC)cc2)nc(-c2ccccc2)c1-c1ccccc1	-23%	25µM*	i	-10%
Cc1ccnc(NC(=O)c2cccc(S(=O)(=O)N3CCCc4ccccc43)c2)c1	22µM*	i	i	9%
O=C(Cn1c2ncccc2c(=O)n1-c1ccccc1)NCc1ccccc1	13µM*	i	i	/
Cc1sc2nc(CSc3ccccc3)nc(N3CCOCC3)c2c1C	11µM*	i	i	0%
